Source: ChEMBL document CHEMBL1961873, “Compounds: GSK PKIS; Assays: Nanosyn kinase panel” (2012)

What was measured:
[1] = tested on: Proto-oncogene tyrosine-protein kinase receptor Ret (Homo sapiens), P07949 [Y791F]; settings: at 1 µM
[2] = molecular target: Macrophage-stimulating protein receptor (Homo sapiens) (UniProt Q04912); settings: at 0.1 µM
[3] = molecular target: Macrophage-stimulating protein receptor (Homo sapiens) (UniProt Q04912); settings: at 1 µM
[4] = molecular target: Proto-oncogene tyrosine-protein kinase ROS (Homo sapiens) (UniProt P08922); settings: at 0.1 µM
[5] = molecular target: Proto-oncogene tyrosine-protein kinase ROS (Homo sapiens) (UniProt P08922); settings: at 1 µM
[6] = molecular target: Proto-oncogene tyrosine-protein kinase Src (Homo sapiens) (UniProt P12931); settings: at 0.1 µM
[7] = molecular target: Proto-oncogene tyrosine-protein kinase Src (Homo sapiens) (UniProt P12931); settings: at 1 µM
[8] = molecular target: Tyrosine-protein kinase Srms (Homo sapiens) (UniProt Q9H3Y6); settings: at 0.1 µM
[9] = molecular target: Tyrosine-protein kinase Srms (Homo sapiens) (UniProt Q9H3Y6); settings: at 1 µM
[10] = molecular target: Tyrosine-protein kinase SYK (Homo sapiens) (UniProt P43405); settings: at 0.1 µM
[11] = molecular target: Tyrosine-protein kinase SYK (Homo sapiens) (UniProt P43405); settings: at 1 µM
[12] = molecular target: T1, Tyrosine-protein kinase Tec (Homo sapiens) (UniProt P42680); settings: at 0.1 µM
T1 sequence (whole entry): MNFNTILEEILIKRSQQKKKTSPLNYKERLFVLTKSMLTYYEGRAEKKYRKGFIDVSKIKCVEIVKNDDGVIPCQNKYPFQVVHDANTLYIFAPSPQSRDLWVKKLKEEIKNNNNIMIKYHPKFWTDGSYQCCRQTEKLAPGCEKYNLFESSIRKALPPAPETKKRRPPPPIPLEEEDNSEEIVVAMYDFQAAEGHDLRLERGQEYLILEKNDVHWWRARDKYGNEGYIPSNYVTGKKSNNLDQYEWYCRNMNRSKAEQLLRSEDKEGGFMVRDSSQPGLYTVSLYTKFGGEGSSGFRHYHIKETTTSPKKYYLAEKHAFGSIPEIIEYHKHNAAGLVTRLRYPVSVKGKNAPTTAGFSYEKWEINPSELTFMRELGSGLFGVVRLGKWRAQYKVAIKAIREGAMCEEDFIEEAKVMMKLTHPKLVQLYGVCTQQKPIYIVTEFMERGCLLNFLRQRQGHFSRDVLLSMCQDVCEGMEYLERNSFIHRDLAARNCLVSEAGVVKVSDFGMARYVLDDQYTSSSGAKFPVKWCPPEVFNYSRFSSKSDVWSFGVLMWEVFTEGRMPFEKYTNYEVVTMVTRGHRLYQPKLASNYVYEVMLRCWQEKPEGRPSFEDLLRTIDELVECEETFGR

[13] = molecular target: T1, Tyrosine-protein kinase Tec (Homo sapiens); settings: at 1 µM
[14] = molecular target: Angiopoietin-1 receptor (Homo sapiens) (UniProt Q02763); settings: at 0.1 µM
[15] = molecular target: Angiopoietin-1 receptor (Homo sapiens) (UniProt Q02763); settings: at 1 µM
[16] = molecular target: T2, Non-receptor tyrosine-protein kinase TNK1 (Homo sapiens) (UniProt Q13470); settings: at 0.1 µM
T2 sequence (whole entry): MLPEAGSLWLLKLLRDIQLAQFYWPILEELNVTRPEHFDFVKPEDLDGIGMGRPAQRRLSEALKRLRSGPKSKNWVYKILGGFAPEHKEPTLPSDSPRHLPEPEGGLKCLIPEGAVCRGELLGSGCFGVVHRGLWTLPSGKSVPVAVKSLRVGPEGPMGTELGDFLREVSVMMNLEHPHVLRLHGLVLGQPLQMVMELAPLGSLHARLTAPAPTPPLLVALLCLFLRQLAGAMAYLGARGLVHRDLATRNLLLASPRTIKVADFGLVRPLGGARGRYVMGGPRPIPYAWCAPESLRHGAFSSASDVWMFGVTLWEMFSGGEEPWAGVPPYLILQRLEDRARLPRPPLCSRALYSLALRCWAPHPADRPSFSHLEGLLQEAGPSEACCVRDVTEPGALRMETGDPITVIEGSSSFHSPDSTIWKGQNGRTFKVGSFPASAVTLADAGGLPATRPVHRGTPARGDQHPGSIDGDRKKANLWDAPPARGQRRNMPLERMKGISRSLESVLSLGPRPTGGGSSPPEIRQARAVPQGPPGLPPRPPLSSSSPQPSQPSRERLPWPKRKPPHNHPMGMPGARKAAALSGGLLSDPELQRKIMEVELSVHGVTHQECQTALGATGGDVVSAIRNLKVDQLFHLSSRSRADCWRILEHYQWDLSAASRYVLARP

[17] = molecular target: T2, Non-receptor tyrosine-protein kinase TNK1 (Homo sapiens); settings: at 1 µM
[18] = molecular target: Activated CDC42 kinase 1 (Homo sapiens) (UniProt Q07912); settings: at 0.1 µM
[19] = molecular target: Activated CDC42 kinase 1 (Homo sapiens) (UniProt Q07912); settings: at 1 µM
[20] = molecular target: High affinity nerve growth factor receptor (Homo sapiens) (UniProt P04629); settings: at 0.1 µM;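 also: each value is a mean of replicate percent inhibition readings against TRKA kinase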
High affinity nerve growth factor receptor (Homo sapiens), sequence (P04629 33-796 limits assumed): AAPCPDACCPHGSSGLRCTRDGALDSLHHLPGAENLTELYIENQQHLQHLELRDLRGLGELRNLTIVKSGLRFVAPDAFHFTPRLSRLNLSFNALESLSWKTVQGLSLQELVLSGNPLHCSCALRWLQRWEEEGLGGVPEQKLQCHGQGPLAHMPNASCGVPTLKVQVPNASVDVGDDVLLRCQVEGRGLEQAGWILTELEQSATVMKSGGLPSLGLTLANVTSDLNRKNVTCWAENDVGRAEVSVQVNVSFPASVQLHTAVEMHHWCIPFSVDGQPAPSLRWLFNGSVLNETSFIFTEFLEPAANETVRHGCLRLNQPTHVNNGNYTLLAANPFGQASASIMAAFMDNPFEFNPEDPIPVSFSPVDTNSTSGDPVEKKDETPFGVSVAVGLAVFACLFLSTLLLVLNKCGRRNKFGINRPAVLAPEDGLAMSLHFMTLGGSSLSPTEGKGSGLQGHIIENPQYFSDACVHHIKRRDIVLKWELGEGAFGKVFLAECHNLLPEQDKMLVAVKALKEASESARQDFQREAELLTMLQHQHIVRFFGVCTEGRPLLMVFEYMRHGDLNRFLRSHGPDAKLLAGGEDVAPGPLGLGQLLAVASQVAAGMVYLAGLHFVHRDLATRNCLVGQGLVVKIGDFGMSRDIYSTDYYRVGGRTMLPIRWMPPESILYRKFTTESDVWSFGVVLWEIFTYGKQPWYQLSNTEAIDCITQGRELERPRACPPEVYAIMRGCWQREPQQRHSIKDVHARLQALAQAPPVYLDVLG

Tyrosine-protein kinase Srms (Homo sapiens), sequence (Q9H3Y6 whole entry): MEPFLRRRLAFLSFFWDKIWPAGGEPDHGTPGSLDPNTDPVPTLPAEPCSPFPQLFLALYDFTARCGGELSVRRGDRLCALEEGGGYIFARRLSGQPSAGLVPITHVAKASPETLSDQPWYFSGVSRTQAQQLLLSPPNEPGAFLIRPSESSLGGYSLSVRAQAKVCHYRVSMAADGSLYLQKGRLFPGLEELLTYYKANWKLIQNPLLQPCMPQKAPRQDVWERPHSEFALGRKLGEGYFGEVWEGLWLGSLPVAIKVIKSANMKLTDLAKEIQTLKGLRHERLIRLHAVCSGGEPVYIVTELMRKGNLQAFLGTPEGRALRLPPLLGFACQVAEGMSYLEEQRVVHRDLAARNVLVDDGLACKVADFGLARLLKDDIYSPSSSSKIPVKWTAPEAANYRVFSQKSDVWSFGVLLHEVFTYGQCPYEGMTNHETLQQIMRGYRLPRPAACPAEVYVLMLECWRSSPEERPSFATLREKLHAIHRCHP
Proto-oncogene tyrosine-protein kinase Src (Homo sapiens), sequence (P12931 2-536 limits assumed): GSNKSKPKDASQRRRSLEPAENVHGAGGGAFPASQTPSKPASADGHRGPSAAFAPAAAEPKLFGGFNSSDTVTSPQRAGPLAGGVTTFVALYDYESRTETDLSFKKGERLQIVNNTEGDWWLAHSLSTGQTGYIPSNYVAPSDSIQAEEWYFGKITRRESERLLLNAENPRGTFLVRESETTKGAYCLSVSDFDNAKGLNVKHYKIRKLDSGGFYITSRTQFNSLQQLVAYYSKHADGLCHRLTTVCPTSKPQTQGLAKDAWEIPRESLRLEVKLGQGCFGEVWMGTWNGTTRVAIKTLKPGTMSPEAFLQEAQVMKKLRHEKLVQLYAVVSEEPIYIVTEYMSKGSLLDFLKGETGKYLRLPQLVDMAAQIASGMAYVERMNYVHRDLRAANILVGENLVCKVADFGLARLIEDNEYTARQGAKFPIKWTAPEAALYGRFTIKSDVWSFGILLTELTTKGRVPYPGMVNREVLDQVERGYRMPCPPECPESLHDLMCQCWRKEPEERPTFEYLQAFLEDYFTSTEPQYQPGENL
Proto-oncogene tyrosine-protein kinase receptor Ret (Homo sapiens), P07949 [Y791F], sequence (P07949 whole entry Y791F): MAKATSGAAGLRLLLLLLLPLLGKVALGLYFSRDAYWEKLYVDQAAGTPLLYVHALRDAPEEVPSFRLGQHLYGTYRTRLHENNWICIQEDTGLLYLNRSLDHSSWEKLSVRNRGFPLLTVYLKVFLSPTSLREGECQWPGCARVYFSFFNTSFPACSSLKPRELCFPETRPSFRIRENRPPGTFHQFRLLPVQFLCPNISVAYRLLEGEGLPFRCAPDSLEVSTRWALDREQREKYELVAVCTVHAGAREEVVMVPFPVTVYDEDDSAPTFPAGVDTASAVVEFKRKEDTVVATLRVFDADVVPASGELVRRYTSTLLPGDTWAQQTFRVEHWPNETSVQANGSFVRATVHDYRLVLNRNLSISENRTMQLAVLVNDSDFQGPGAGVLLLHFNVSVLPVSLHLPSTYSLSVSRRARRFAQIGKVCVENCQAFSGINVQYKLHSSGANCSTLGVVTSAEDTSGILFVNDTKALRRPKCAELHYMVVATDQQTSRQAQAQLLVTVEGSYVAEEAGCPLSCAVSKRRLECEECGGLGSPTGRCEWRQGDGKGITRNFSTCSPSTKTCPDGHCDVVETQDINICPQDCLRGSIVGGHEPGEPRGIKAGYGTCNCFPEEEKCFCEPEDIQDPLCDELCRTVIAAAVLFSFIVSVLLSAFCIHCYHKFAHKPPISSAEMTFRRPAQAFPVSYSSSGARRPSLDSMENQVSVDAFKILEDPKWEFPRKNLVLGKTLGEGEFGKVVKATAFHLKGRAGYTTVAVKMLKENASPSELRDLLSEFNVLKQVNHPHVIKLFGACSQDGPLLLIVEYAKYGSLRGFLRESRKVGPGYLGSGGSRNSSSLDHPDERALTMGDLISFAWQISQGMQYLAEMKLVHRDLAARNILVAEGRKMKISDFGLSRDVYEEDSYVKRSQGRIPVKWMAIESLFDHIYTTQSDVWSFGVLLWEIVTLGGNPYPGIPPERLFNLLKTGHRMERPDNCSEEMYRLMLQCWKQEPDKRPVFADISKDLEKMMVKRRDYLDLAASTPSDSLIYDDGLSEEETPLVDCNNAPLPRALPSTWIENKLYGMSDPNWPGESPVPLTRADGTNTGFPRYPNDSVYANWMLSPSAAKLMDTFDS
Activated CDC42 kinase 1 (Homo sapiens), sequence (Q07912 whole entry, looked up): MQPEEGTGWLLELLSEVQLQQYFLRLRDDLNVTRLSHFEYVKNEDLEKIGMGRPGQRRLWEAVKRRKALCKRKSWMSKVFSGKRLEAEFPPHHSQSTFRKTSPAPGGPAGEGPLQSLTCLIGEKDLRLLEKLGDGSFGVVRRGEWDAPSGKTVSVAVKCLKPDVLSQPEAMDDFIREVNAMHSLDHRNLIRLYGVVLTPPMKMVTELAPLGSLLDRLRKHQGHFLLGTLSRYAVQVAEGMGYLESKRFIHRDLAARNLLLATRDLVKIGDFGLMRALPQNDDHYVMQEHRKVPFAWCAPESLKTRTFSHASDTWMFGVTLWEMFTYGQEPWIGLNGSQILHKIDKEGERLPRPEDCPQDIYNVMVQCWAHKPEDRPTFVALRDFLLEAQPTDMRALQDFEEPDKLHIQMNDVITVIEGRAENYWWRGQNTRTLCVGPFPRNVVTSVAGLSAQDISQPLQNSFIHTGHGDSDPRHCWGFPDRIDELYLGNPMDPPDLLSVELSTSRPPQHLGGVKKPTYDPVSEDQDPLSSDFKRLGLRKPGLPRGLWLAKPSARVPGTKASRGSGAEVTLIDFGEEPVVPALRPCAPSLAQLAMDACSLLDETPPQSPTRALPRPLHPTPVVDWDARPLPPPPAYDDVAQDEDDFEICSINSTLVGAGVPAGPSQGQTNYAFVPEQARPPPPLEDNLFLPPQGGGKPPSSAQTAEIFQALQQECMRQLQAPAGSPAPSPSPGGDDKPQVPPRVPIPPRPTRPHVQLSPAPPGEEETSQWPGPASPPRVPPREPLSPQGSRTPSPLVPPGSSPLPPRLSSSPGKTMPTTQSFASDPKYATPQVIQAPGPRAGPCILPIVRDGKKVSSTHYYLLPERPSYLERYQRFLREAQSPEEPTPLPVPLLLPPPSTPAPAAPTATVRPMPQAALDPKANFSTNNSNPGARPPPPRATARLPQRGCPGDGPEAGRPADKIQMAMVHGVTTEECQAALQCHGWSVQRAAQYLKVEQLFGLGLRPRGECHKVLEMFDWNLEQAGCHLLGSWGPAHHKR
Angiopoietin-1 receptor (Homo sapiens), sequence (Q02763 whole entry): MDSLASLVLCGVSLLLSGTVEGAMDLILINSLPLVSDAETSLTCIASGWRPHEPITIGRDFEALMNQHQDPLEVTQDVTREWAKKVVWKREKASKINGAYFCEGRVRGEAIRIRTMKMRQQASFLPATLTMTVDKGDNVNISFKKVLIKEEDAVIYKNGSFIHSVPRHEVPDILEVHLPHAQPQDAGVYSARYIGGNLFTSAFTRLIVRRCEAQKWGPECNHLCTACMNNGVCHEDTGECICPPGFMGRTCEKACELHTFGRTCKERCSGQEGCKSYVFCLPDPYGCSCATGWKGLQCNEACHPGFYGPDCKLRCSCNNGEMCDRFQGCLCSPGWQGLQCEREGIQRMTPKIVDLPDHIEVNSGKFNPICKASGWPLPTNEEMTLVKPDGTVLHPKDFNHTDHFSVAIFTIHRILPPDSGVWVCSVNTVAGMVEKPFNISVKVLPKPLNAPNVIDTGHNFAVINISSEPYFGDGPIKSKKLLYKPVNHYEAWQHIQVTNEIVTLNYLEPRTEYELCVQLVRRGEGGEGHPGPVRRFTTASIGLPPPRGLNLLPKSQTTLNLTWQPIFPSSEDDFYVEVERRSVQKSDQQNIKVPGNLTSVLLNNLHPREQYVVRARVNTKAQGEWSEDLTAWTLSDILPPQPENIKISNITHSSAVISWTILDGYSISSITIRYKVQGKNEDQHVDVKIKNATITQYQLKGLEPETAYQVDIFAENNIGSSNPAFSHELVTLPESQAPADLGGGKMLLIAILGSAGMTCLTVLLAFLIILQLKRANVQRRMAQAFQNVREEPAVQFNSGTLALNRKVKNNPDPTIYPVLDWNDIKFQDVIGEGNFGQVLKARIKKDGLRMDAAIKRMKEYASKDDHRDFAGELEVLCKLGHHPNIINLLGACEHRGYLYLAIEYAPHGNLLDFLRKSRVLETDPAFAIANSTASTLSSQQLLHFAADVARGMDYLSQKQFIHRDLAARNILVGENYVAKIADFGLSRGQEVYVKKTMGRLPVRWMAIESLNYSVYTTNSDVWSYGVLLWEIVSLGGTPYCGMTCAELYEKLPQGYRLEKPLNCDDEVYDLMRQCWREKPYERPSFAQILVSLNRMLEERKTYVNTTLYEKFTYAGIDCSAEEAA

SMILES	inhibition [1] [%]	inhibition [2] [%]	inhibition [3] [%]	inhibition [4] [%]	inhibition [5] [%]	inhibition [6] [%]	inhibition [7] [%]	inhibition [8] [%]	inhibition [9] [%]	inhibition [10] [%]	inhibition [11] [%]	inhibition [12] [%]	inhibition [13] [%]	inhibition [14] [%]	inhibition [15] [%]	inhibition [16] [%]	inhibition [17] [%]	inhibition [18] [%]	inhibition [19] [%]	inhibition [20] [%]
Cc1ccc(O)cc1Nc1ccnc2cc(-c3ccccn3)ccc12	93.5	-2	4.51	6.57	7.97	61	90.4	9.32	39.8	-5.01	1.9	46	83.4	7.91	48.2	8.49	38.1	2.64	18	4
COc1ccc(-c2oc3ncnc(N)c3c2-c2ccc(NC(=O)Nc3cc(C(F)(F)F)ccc3F)cc2)cc1	94.7	4.83	21.8	32.7	81.2	43.1	91.1	1.78	8.83	-0.9	-8.92	5.43	14	79.3	86.1	21	85.3	4.09	9.81	71.1
COc1cc2c(cc1Nc1nc(Nc3ccsc3C(N)=O)c3cc[nH]c3n1)N(C(=O)CN(C)C)CCC2(C)C	18.7	-4.25	28.9	79.7	83.1	0.33	11.7	-1.82	-3.22	-6.01	4.93	5.38	8.93	1.06	3.63	60.5	89.3	6.79	43.5	2.83
COC(=O)Nc1nc2ccc(S(=O)(=O)c3ccc(NC(=O)Nc4cc(C(F)(F)F)ccc4F)cc3)cc2[nH]1	0.06	0.24	1.14	2.51	3.41	7.41	6.38	-0.37	-3.26	1.38	0.05	3.65	2.49	5.47	10.9	-0.2	-6.28	0.69	0.6	1.94
CCCN(CCS(C)(=O)=O)Cc1ccc(-c2ccc3ncnc(Nc4ccc(OCc5cccc(F)c5)c(Cl)c4)c3c2)o1	2.22	2.96	4.1	2.72	6.67	3.8	6.22	1.1	2.29	-1.64	1.17	2.93	4.68	1.56	6.25	1.24	12	0.32	1.4	2.55
CCN1CCC(CC(=O)Nc2n[nH]c3nnc(-c4cccc(F)c4F)cc23)CC1	6.9	-3.31	1.81	1.13	3.93	5.1	0.53	-0.09	0.68	-0.02	-2.27	0.83	2.99	1.5	10.3	1.03	4.94	0.46	1.64	-1.1
CCn1c(-c2nonc2N)nc2cnc(Oc3cccc(NC(=O)c4ccc(N(C)C)cc4)c3)cc21	1.39	1.95	1.27	2.49	3.39	3.64	1.89	-0.5	6.2	-1.42	0.64	3.07	2.35	2.52	4.62	6.05	6.93	0.85	0.38	1.37
NS(=O)(=O)c1ccc(Nc2ncc(-c3ccccc3)o2)cc1	7.3	4	6.45	3.2	13.1	1.97	18.3	-0.76	0.22	3.95	-1.05	4.68	7.4	2.1	2.98	4.37	18.5	1.26	3.09	5.28
COc1cc(Nc2nccc(Nc3ccc4c(C)n[nH]c4c3)n2)cc(OC)c1OC	82.4	6.16	34.4	40.6	70	68.4	92.1	4.33	12.6	-1.75	42.8	23.6	63.1	8.4	49.8	43	77.3	10.1	52.9	12.2
COc1cccc(-n2ncc3c(N/N=C/c4ccc(F)cc4)ncnc32)c1	18.6	3.4	13.7	3.85	8.02	14.6	49.2	-1.01	3.9	-4.34	-3.59	5	9.02	2.18	5.99	5.45	12.4	1.52	3.5	4.72
CCNC(=O)O[C@H]1CN[C@H](C#Cc2cc3ncnc(Nc4ccc(OCc5cccc(F)c5)c(Cl)c4)c3s2)C1	2.83	3.96	3.52	4.68	3.52	0.25	6.91	-0.91	-2.79	-1.96	0.53	4.9	5.79	1.23	3.88	3.2	10.3	1.33	1.05	4.7
COc1cccc(-c2c[nH]c3c(N/N=C/c4ccncc4)ncnc23)c1	39.7	9.37	42.4	4.61	14.4	29.8	77.3	1.92	11.8	-4.09	4.79	3.87	16.5	4.98	27.5	10	41.7	1.63	15.3	6.49
O=S(=O)(CCNCc1ccc(-c2ccc3ncnc(Nc4ccc(OCc5cccc(F)c5)c(Cl)c4)c3c2)o1)c1ccccc1	15.4	1.71	2.9	4.44	6.24	9.13	8.52	-1.84	-3.16	-4.56	-4.14	1.85	5.02	5.73	8.7	4.16	22.3	2.38	1.4	2.46
CS(=O)(=O)CCNCc1coc(-c2ccc3ncnc(Nc4ccc(OCc5ccccc5)cc4)c3c2)c1	8.25	-5.7	2.31	4.75	4.27	8.85	10.9	3.44	3.19	2.29	3.66	4.07	6.39	3.15	4.19	4.53	7.58	1.22	2.21	1.72
Fc1ccc(-c2nn3ccccc3c2-c2ccncc2)cc1	7.11	3.62	3.94	1.35	3.41	-0.8	5	-1.74	0.28	2.26	0.32	1.22	2.64	3.2	4.76	-0.64	0.91	0.16	0.87	2.3
Fc1cccc(COc2ccc(Nc3ncnc4sc(-c5ccco5)cc34)cc2Cl)c1	6.83	-0.84	3.24	1.53	8.29	7.3	6.58	-3.52	-1.36	-3.2	-6.92	0.94	5.13	4.1	6.76	1.8	17	1.13	1.93	1.02
COc1ccc(-c2nn3ncccc3c2-c2ccnc(Nc3ccc4c(c3)OCCO4)n2)cc1	56.2	-3.38	8.88	6.79	21.9	7.57	51.7	0.02	0.99	1.19	-0.41	1.33	11.9	8.07	45.9	6.95	51.1	-0.12	3.47	0.04
Nc1nc(-c2cccc(Cl)c2)c(-c2ccc3ncccc3n2)s1	15.2	4.75	10.5	6.74	11.4	4.18	13.6	-1.79	-1.08	-2.15	-0.99	5.56	5.26	4.2	5.76	3.08	11.5	3.52	2.83	2.32
Fc1ccc(-c2cc(-c3c[nH]nc3-c3ccccn3)ccn2)cc1	13.8	4.71	8.86	6.8	8.14	0.27	9	-0.96	-1.26	0.3	-0.94	3.71	3.67	2.32	2.49	3.71	17.8	2.51	1.26	2.16
[O-][S+]1CCN(Cc2ccc(-c3ccc4ncnc(Nc5ccc(OCc6cccc(F)c6)c(Cl)c5)c4c3)o2)CC1	9.63	3.82	6.8	4.15	2.36	8.56	10.2	0.4	-1.62	2.13	0.31	2.12	4.55	3.66	5.42	2.94	11.7	1.61	1.32	3.52
Cc1cccc(Nc2ncc(-c3ccccc3)o2)c1	6.11	3.38	-0.6	6.3	7.89	8.62	19.3	0.16	-0.12	1.35	2.98	6.33	4.84	5.06	4.9	1.78	4.17	1.1	3.4	0.19
COc1ccc(-c2cc3c(N)ncnc3o2)cc1	4.56	-4.17	-1.06	2.19	4.11	-1.14	7.59	1.52	3.06	0.62	-0.57	-1.03	3.07	2.49	2.73	-0.85	6.1	-0.17	1.96	-0.83
COC(=O)Nc1nc2ccc(Oc3ccc(NC(=O)Nc4cccc(Cl)c4)cc3)cc2[nH]1	79.7	2.59	6.24	1.51	2.59	4.21	1.43	-2.84	-1.42	0.41	0.56	-0.16	1.83	17.1	44.7	2.25	7.76	0.12	-0.32	15.6
CC(=O)NCc1cccc(C#Cc2cncnc2Nc2ccc(OCc3cccc(F)c3)c(Cl)c2)c1	3.42	5.44	5.62	3.92	4.54	0.53	2.01	0.33	-1.05	-2.37	2.55	0.58	0.89	0.95	4.38	-1.56	-1.3	-0.45	-0.03	1.25
FC(F)(F)c1cccc(-c2nn3ncccc3c2-c2ccnc(Nc3ccc4c(c3)OCCO4)n2)c1	22.1	5.16	4.5	1.05	4.18	12.8	47.9	0.82	2.59	0.9	-1.91	4.21	15.5	4.09	10.6	1.44	5.7	0.31	0.47	1.71
c1cc(-c2cnn3nc(N4CCOCC4)ccc23)nc(NC2CC2)n1	16.2	-1.82	1.76	5.66	23.7	10.1	8.4	0.68	-0.4	3.54	-2.21	5.06	8.36	0.4	5.76	4.07	17.8	1.19	0.94	4.16
